Sampled rows, rich in hits. Any-hit rate of the full collection: about 12%.
CHX counter = Cycloheximide Counterscreen for Small Molecule Inhibitors of Shiga Toxin | 12% of 300,000 active | max response, % | cell reporter, cycloheximide protein synthesis inhibition counterscreen | AID 2314, 2010; in the data active = max response mostly above about 13%, no sharp cut-off; inactive = mostly below about 14%; also: read at 38.3 µM for the half of the compounds with a filed dose; 0% is about no effect
Shiga inhibitor = A qHTS for Small Molecule Inhibitors of Shiga Toxin; inhibition, % at 38.7 µM; 9.2% of 290,000 active; AID 2315, 2010; Vero cells, Shiga toxin protein synthesis inhibition reporter; in the data active = inhibition mostly above about 28%, no sharp cut-off; inactive = mostly below about 43%; also: 0% is about no effect
SARS PLpro yeast = qHTS of Yeast-based Assay for SARS-CoV PLP | 0.19% of 330,000 active | S. cerevisiae expressing SARS-CoV PLpro, growth rescue | Potency, µM (doses to about 32.9 µM), for inactives: at the highest dose activity, positive = growth rescue, usual class: activators; also: potency is read from the fitted curve at half-maximal effect; 0% is about no effect; nearly all actives have a fitted effect of over 55% in size
NS1 inh = qHTS Assay for Inhibitors of Influenza NS1 Protein Function. Potency, µM (highest dose often 46.1 µM), for the others: top-dose activity, positive = more growth. 0.4% of 270,000 active. AID 2326, 2010; also: potency is read from the fitted curve at half-maximal effect; actives are rising curves; nearly all actives have a fitted effect of over 50% in size
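Read-out: OD600 growth recovery of NS1-expressing budding yeast. Cells grown overnight at 30C in -URA glucose medium, washed, resuspended and diluted 1:100 in 2% galactose assay medium, pH 6.0. Same strain lacking NS1 served as positive control.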
An asterisk follows results filed as active; u = inconclusive; x = no result given; + = active, no number. Unless noted, calls follow the shape of the full dose curve.

SMILES	CHX counter	Shiga inhibitor	SARS PLpro yeast	NS1 inh
CCc1ccc(Nc2cc(=O)n(C3CCCCC3)c(=O)[nH]2)cc1	30*	87*	-5%	-6%
CCC(C)NC(=O)CSc1nc2ccccc2c(=O)n1Cc1ccc(OC)cc1 (stereo unspecified)	3	12	-4%	3%
c1ccc(C(Cc2nc(-c3ccncc3)no2)c2ccccc2)cc1	-2	-5	-6%	-75%
Cc1ccc(-c2noc(C3CCCN(C(=O)c4ccc(F)cc4F)C3)n2)cc1 (stereo unspecified)	15*	17	-10%	-66%
COCCn1c(C)cc(C(=O)CSc2ncn[nH]2)c1C	36*	71*	6%	0%
Cc1nn(CC(=O)Nc2ccc(N3CCOCC3)cc2)c(C)c1Cl	8.8*	35	-5%	5%
COc1ccc(CC(=O)O/N=C(\N)c2ccc(Br)cc2)cc1OC	-3	10	0%	-9%
O=C(O)c1cccc(NC(=O)C23CC4CC(C2)CC(n2cnc(Cl)n2)(C4)C3)c1	-5	-9	7%	9%
Cc1ccc2c(c1)OC(c1ccc3c(c1)OCCO3)CC2=O (stereo unspecified)	29*	67*	1%	-13%
CCSc1ccc([C@@H]2[C@H]3C(=O)N(CC)C(=O)[C@H]3[C@]3(C(=O)OC)CCCCN23)cc1OC	x	x	-5%	x
CC1=C(C(=O)Nc2cc(C(=O)N(C)Cc3ccccc3)ccc2C)SCCO1	-12	-4	12%	9%
CCOC(=O)c1sc(=NC(=O)c2cccc(OC)c2)n(C)c1C	36*	59*	-10%	-15%
CC1(CCc2ccccc2)NC(=O)N(CC(=O)Nc2ccc3c(c2)OCCO3)C1=O (stereo unspecified)	6	-5	0%	x
Cc1ccc(C)c(OCCC(=O)Nc2cccc(S(=O)(=O)N3CCCCC3)c2)c1	x	x	5%	x
CCn1cc(CN2CCCC(C(=O)Nc3ccc(-c4nc5ccccc5[nH]4)cc3)C2)c(C)n1 (stereo unspecified)	26*	34	13%	3%
Cc1ccc(NC(=O)N(C)c2ccccc2)cc1	17*	48*	1%	2%
CCOC(=O)C1CCN(c2nc3ccccc3nc2C(C#N)C(=O)NCCc2ccccc2)CC1 (stereo unspecified)	49*	88	-49%	-68%
O=[N+]([O-])c1ccc(N/N=C/c2ccccc2)c(F)c1	74*	63*	-9%	-6%
Nc1c(-c2cccc(Cl)c2)cnn1-c1ccccc1	45*	70*	-5%	-5%
CN(C)/C=N/C(=S)Nc1ccc(F)cc1	25*	38*	x	6%
COc1ccc(/C=C/C(=O)NC(=S)NCC2CCCO2)cc1 (stereo unspecified)	17	53	3%	x
CC1CCCC(C)N1C(=O)COc1ccc([N+](=O)[O-])cc1Cl (stereo unspecified)	18	19	-1%	x
CC(C)S(=O)(=O)c1ccc(C(=O)Nc2ccc(F)cc2F)cn1	-2	-4	-1%	-1%
COc1ccc(OCC(=O)NNc2nc3ccccc3s2)cc1	44*	77*	0%	-2%
Cc1cccc(C)c1OCc1cc(C(=O)N2CCN(C3CCCC3)CC2)no1	35*	64*	-1%	-12%
SMILES	CHX counter	Shiga inhibitor	SARS PLpro yeast	NS1 inh
CCOC(=O)C1CCCN(c2nc3ccccc3nc2C(C#N)C(=O)OC(C)COC)C1 (stereo unspecified)	-6	9	14%	-12%
C=CCNc1oc(/C=C/c2ccccc2)nc1C#N	37*	74*	-9%	-16%
Cc1ccc(/C=C/C(=O)N2CCc3ccccc3C2)cc1	11*	12	-1%	-55%
Cc1ccc(C(=O)NCCSC(C)(C)C)cc1	43*	31	9%	-6%
COc1ccc(CC(=O)O/N=C(\N)c2ccccc2)cc1OC	38*	42*	0%	-4%
COc1ccc(C(=O)OCC(=O)NC2CCCCCC2)c(OC)c1	x	x	0%	x
O=C(CCCCCn1c(=S)[nH]c2ccc(N3CCOCC3)cc2c1=O)NC1CCN(Cc2ccccc2)CC1	-3	8	-4%	x
O=C(CC1CC2CCC1C2)NCc1cccs1 (stereo unspecified)	15*	52	1%	-13%

Compound activity from PubChem BioAssay.
